An excerpt weighted towards active compounds, which were near 6.7% of everything screened.
C diff growth = blocks growth of Clostridium difficile | Clostridium difficile clinical isolate growth, OD600, 24 h; hits give low values | 86,000 tested, 0.25% active | AID 1259249 | growth activity, negative = inhibition, % at 16 µg/mL (by protocol);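 active means mean growth activity at or below -80% and every replicate also at or below -80%; inconclusive means mean at or below -80% but some replicate above -80%; inactive means mean growth activity above -80%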
Tcruzi prolif = blocks T. cruzi growth in NIH3T3 culture; T. cruzi beta-gal in NIH3T3, GalScreen luminescence, 90 h; AID 624255; inhibition, % at 8.34 µM; 77,000 tested, 5.9% active;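 active means mean inhibition above about 93%, with at least 55% of replicates each passing it, limit read from the data, passing the limit was not always enough; inconclusive means only one of those two conditions holds; inactive means neither condition holds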
Pf Dd2 inh = P. falciparum Dd2 growth inhibition; SYBR Green, 72 h; hits give low values; AID 1159554; activity change, % at 10 µM; 94,000 tested, 2.3% active; in the data active means activity change below about -80%; inconclusive means no clear call, values can overlap the other calls
Hits are given with their value; i = inactive; ? = inconclusive; nt = no result given; ! = not confirmed by another sample.

SMILES	C diff growth	Tcruzi prolif	Pf Dd2 inh
COc1ccc(-c2ccc3c(c2)O[C@H](CN(C)C(=O)Nc2ccccc2F)[C@H](C)CN([C@H](C)CO)S3(=O)=O)cc1	i	i	i
N#C[C@@H]1[C@@H](c2ccccc2)[C@@H](CO)N1C(=O)c1cccnc1	i	i	i
C[C@@H]1CN([C@H](C)CO)C(=O)c2cc(NC(=O)NC3CCCCC3)ccc2O[C@@H](C)CCCCO[C@H]1CN(C)Cc1ccc(C(F)(F)F)cc1	i	i	-94
Cc1cccc(CN(C)C[C@@H]2Oc3ncc(-c4cccc(C(F)(F)F)c4)cc3C(=O)N([C@H](C)CO)C[C@@H]2C)c1	i	i	i
CO[C@H]1CN(C)C(=O)c2ccc(NC(=O)c3nc4ccccc4s3)cc2OC[C@H](C)N(Cc2ccncc2)C[C@@H]1C	nt	nt	-93
COc1ccc(CN2C[C@H](O)COC[C@H]3O[C@H](CC(=O)NCc4ccncn4)CC[C@@H]32)cc1	i	i	i
COc1ccc(CN2C[C@@H](C)[C@@H](OC)CN(C)C(=O)c3cc(NC(=O)c4nc5ccccc5s4)ccc3OC[C@H]2C)cc1	nt	nt	i
C[C@@H]1CN([C@@H](C)CO)C(=O)c2cc(NS(=O)(=O)c3ccc(Cl)cc3)ccc2O[C@H]1CN(C)Cc1ccc(C(=O)Nc2ccccc2N)cc1	i	i	i
O=C(C[C@@H]1CC[C@@H]2[C@H](COC[C@@H](O)CN2Cc2nccs2)O1)NCc1ccc(Oc2ccccc2)cc1	i	nt	i
O=C(NC1CCC1)[C@@H]1[C@@H](CO)[C@@H]2Cn3c(ccc(-c4ccc(F)cc4)c3=O)[C@H]1N2	i	i	nt
COc1ccccc1NC(=O)N[C@@H]1CC[C@H](CCNC(=O)Cc2ccccn2)O[C@@H]1CO	i	nt	i
CCCc1cn(CC[C@@H]2CC[C@@H](NC(=O)Cc3cccnc3)[C@@H](CO)O2)nn1	i	i	i
O=C(C[C@H]1C[C@H]2c3cc(NC(=O)Cc4ccncc4)ccc3O[C@H]2[C@H](CO)O1)NCc1cccnc1	i	i	i
COc1ccc2c3c([nH]c2c1)[C@@H](CO)N(Cc1cccnc1)CC31CN(C(=O)CN(C)C)C1	i	nt	i
C[C@@H]1CCCCO[C@H](CN(C)C(=O)Nc2ccc(F)cc2)[C@@H](C)CN([C@H](C)CO)C(=O)c2cc(NC(=O)NC3CCCCC3)ccc2O1	i	i	i
CO[C@@H]1CN(C)C(=O)c2ccc(NC(=O)c3nc4ccccc4s3)cc2OC[C@@H](C)N(Cc2ccncc2)C[C@H]1C	nt	nt	-97
CO[C@H]1CN(C)C(=O)c2cc(NC(=O)C3CC3)ccc2OC[C@H](C)N(Cc2cc(F)ccc2F)C[C@H]1C	nt	i	-88
O=C(NCC1CCCCC1)[C@@H]1[C@@H](CO)[C@@H]2Cn3c(ccc(-c4cccnc4)c3=O)[C@H]1N2	i	nt	i
COCC#Cc1ccc2c(c1)O[C@@H](CN(C)Cc1ccc3c(c1)OCO3)[C@H](C)CN([C@@H](C)CO)S2(=O)=O	i	nt	i
COc1ccc(S(=O)(=O)Nc2ccc3c(c2)C(=O)N([C@@H](C)CO)C[C@H](C)[C@@H](CN(C)C(=O)Nc2ccc(C(F)(F)F)cc2)OCCCC[C@@H](C)O3)cc1	i	i	-84
CC(C)C#Cc1ccc2c(c1)O[C@@H](CN(C)C(=O)Nc1ccccc1)[C@@H](C)CN([C@@H](C)CO)S2(=O)=O	i	nt	i
O=C(C1CC1)N1C[C@@H]2N[C@H](C1)C2c1ccc(-c2ccccc2F)cc1 (stereo partly specified)	i	nt	-87!
C[C@@H]1CN([C@@H](C)CO)C(=O)c2cc(NS(=O)(=O)c3ccc(F)cc3)ccc2O[C@@H](C)CCCCO[C@H]1CN(C)C(=O)c1ccncc1	nt	i	i
C[C@H]1CN([C@@H](C)CO)C(=O)c2cc(NC(=O)Nc3cccc4ccccc34)ccc2O[C@H]1CN(C)C(=O)Nc1ccc(C(F)(F)F)cc1	i	i	-91
COc1ccc(NC(=O)N(C)C[C@H]2Oc3c(NC(=O)CCCCCC(=O)Nc4ccccc4N)cccc3C(=O)N([C@@H](C)CO)C[C@H]2C)cc1	i	nt	-89
SMILES	C diff growth	Tcruzi prolif	Pf Dd2 inh
COc1ccc(NC(=O)Nc2cccc3c2O[C@H](CN(C)Cc2ccc(Cl)c(Cl)c2)[C@@H](C)CN([C@H](C)CO)C3=O)cc1	i	i	i
C[C@H](CO)N1C[C@H](C)[C@@H](CN(C)Cc2ccc(Cl)c(Cl)c2)OCCCC[C@H](C)Oc2ccc(NC(=O)Nc3ccc4c(c3)OCO4)cc2C1=O	i	i	i
CCCNC(=O)[C@@H]1[C@@H](CO)[C@@H]2Cn3c(ccc(C4=CCCC4)c3=O)[C@H]1N2Cc1ccncc1	i	i	i
Cc1ccccc1S(=O)(=O)N(C)C[C@H]1OCc2ccccc2-c2ccccc2C(=O)N([C@@H](C)CO)C[C@H]1C	i	i	-87
CC(C)NC(=O)Nc1ccc2c(c1)C(=O)N([C@H](C)CO)C[C@H](C)[C@@H](CN(C)Cc1ccc(Cl)c(Cl)c1)OCCCC[C@H](C)O2	i	nt	nt
C[C@H](CO)N1C[C@H](C)[C@H](CN(C)Cc2ccc(-c3ccccc3)cc2)OCc2ccccc2-c2ccccc2C1=O	i	nt	-87
C[C@@H]1CN([C@@H](C)CO)C(=O)c2cc(-c3ccncc3)cnc2O[C@H]1CN(C)C(=O)Nc1ccc2c(c1)OCO2	i	i	i
COc1ccc2c3c([nH]c2c1)[C@H](CO)N(C(=O)C1CCOCC1)CC31CCN(Cc2nccs2)CC1	i	nt	-88
CO[C@@H]1CN(C)C(=O)c2ccc(NC(=O)c3nc4ccccc4s3)cc2OC[C@@H](C)N(Cc2cccnc2)C[C@H]1C	i	i	-90
C[C@@H]1CN([C@H](C)CO)C(=O)c2cc(NC(=O)Nc3ccc4c(c3)OCO4)ccc2O[C@@H](C)CCCCO[C@@H]1CN(C)S(=O)(=O)c1ccc(F)cc1	i	i	-84
CCC(=O)Nc1ccc2c(c1)OC[C@@H](C)N(C(=O)CC1CC1)C[C@@H](C)[C@H](OC)CN(C)C2=O	i	i	i
N#Cc1ccc(-c2ccc(C3[C@@H]4CN(C(=O)C5CCCC5)C[C@H]3N4)cc2)cc1 (stereo partly specified)	i	nt	-81
COc1ccc(CN(C)C[C@@H]2OCCCC[C@H](C)Oc3ccc(NC(=O)Nc4ccc(C(F)(F)F)cc4)cc3C(=O)N([C@@H](C)CO)C[C@H]2C)cc1	-83	i	i
COc1ccc2c3c([nH]c2c1)[C@H](CO)N(C(=O)C1CCC1)CC31CCN(Cc2nccs2)CC1	i	nt	i
C[C@@H]1CN([C@@H](C)CO)C(=O)c2cc(NC(=O)Nc3cccc4ccccc34)ccc2O[C@@H](C)CCCCO[C@@H]1CN(C)S(=O)(=O)c1cn(C)cn1	i	i	-90
O=C(Nc1ccccc1F)N[C@@H]1CC[C@H](CCNC(=O)C2CCC2)O[C@@H]1CO	i	nt	i
O=C(C[C@H]1CC[C@H]2[C@@H](COC[C@H](O)CN2C(=O)c2ccc(F)cc2)O1)N1CCOCC1	nt	i	i
C/C=C/c1cnc2c(c1)C(=O)N([C@@H](C)CO)C[C@H](C)[C@H](CN(C)Cc1ccc3c(c1)OCO3)O2	i	nt	i
CO[C@H]1CN(C)C(=O)c2ccc(NC(=O)c3ccc4c(c3)OCO4)cc2OC[C@@H](C)N(CCC(F)(F)F)C[C@@H]1C	nt	i	i

Source: PubChem BioAssay
